Results from PubChem BioAssay AID1421 (Emory University Molecular Libraries Screening Center, 2008).
Out of some 1,300 compounds screened, about 140 (11%) were called active. No rule for the calls is given here. Only a sample is shown. Entries with a potency or affinity are not part of this list.

These compounds were tested against Prostaglandin E2 receptor EP2 subtype (Homo sapiens) (UniProt P43116) (assay: compounds shifting PGE2 potency at EP2 – cell-based, human EP2, PGE2 EC50 shift, dose response (AID 1421)). Settings: EP2-expressing cells, PGE2 EC50 shift by compound; at 20 µM.
Sequence of Prostaglandin E2 receptor EP2 subtype (Homo sapiens) (P43116 whole entry, looked up): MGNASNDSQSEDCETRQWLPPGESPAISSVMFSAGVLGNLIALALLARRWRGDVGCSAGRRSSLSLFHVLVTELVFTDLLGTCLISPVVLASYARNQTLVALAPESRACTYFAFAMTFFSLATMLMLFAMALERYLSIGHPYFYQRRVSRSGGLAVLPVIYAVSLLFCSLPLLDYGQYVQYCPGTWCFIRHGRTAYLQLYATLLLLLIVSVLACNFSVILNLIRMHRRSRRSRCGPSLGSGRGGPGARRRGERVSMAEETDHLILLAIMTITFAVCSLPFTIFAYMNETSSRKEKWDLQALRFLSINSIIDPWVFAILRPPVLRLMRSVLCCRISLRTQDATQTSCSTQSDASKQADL

PGE2 EC50 with compound, inactive:
COC(=O)c1sccc1NC(=O)c1cc2c(s1)CCCC2 0.5 nM
COc1ccc(Cc2n[nH]c(=S)n2Cc2ccccc2)cc1Cl 0.57 nM
CCOC(=O)c1c(NC(=O)Cc2cccs2)sc(C)c1C 0.53 nM
CCOC(=O)c1c(NC(=O)CN2CCN(C(=O)c3ccco3)CC2)sc2c1CCCC2 0.59 nM
CCOC(=O)c1c(NC(=O)c2ccc(Br)o2)sc(C)c1CC 0.27 nM
CCOC(=O)c1c(/N=C/C2C(=O)CCCC2=O)sc2c1CCCC2 0.36 nM
CCOC(=O)c1c(NC(=O)c2cccs2)sc2c1CCN(C(=O)OCC)C2 0.43 nM
CCOC(=O)Nc1sc2c(c1C(=O)OCC)CCC2 0.57 nM
COC(=O)c1c(NC(=O)Cc2cccs2)sc2c1CCCC2 0.49 nM
COC(=O)c1c(NC(=O)c2ccc(Br)s2)sc2c1CCC2 0.42 nM
Cc1cccc(/N=C/c2c(O)ccc3oc4c(c23)CCCC4)n1 1.21 nM
C=CCSc1nc2ccsc2c(=O)n1-c1ccccc1 0.37 nM
Oc1ccc(/C=N/N2CCN(C3c4ccccc4-c4ccccc43)CC2)c(O)c1 0.25 nM
COc1cc(NC(=S)NC(=O)c2cc(C)cc(C)c2)ccc1NC(=O)c1cccs1 0.3 nM
O=S(=O)(c1cccs1)N1CN(Cc2cccs2)c2nc3ccccc3nc21 0.45 nM
CCOC(=O)c1c(NC(=O)CN(CC)CC)sc2c1CCN(C(=O)OCC)C2 0.29 nM
CCOC(=O)c1c(N)nn(C(=O)C(C)(C)C)c1-c1ccccc1 0.11 nM
Cc1cc(NC(=O)c2cc(-c3ccncc3)nc3c(C)cccc23)no1 0.92 nM
CCOC(=O)c1c(NC(=O)Cn2nnc3ccccc32)sc2c1CCC(C)C2 (stereo not given) 0.53 nM
CCOC(=O)c1c(NC(=O)c2ccn(CC)n2)sc2c1CCCC2 0.33 nM
CCOC(=O)c1c(NC(=O)COC(=O)Cn2c(C)nc3ccccc32)sc2c1CCCC2 0.55 nM
CC(=O)Nc1sc2c(c1C(c1cccs1)N1CCOCC1)CCCC2 (stereo not given) 0.33 nM
CCOC(=O)c1c(NC(=O)c2ccc(N3C(=O)[C@@H]4[C@H](C3=O)[C@H]3C=C[C@@H]4C3)cc2)sc2c1CC(C)CC2 (stereo not given in full) 0.47 nM
COC(=O)c1c(NC(=S)NN2CCOCC2)sc2c1CCCC2 0.39 nM
COC(=O)c1c(NC(=O)c2ccccc2N(C)S(=O)(=O)c2ccccc2)sc2c1CCCC2 0.38 nM
CCOc1ccccc1COC(=O)c1cccc(-n2cnnn2)c1 0.54 nM
C/C(Cl)=C/Cn1c(SC(C)C)nc2c1c(=O)[nH]c(=O)n2C 0.83 nM
NS(=O)(=O)c1ccc(NCc2cnc3ccccc3n2)cc1 1.13 nM
Cc1ccccc1/C=C/c1nc2ccccc2c(=O)n1CCc1ccccc1 0.19 nM
COc1cc(C2Oc3cc(C4Oc5cc(O)cc(O)c5C(=O)C4O)ccc3OC2CO)ccc1O (stereo not given) 1.94 nM
CCCCC(=O)Nc1sc2c(c1C(=O)OCC)CCC(C=O)=C2Cl 1.75 nM
CCOC(=O)c1c(-c2cccs2)csc1NC(=O)CN1CCOCC1 2.48 nM
CCCC/C(=N\NC(=O)c1ccc(Br)o1)c1ccccc1 0.6 nM
COc1cc2cc(Br)cc(Br)c2nc1C 1.2 nM
CCC1CCc2c(sc3ncnc(N4CCOCC4)c23)C1 (stereo not given) 0.42 nM
CCOC(=O)c1c(NC(=O)c2cccs2)sc2c1CCCC2 0.75 nM
Cc1sc(NC(=O)c2cccs2)c(C(=O)OC(C)C)c1C 0.27 nM
N#CCSc1nc2ccccc2c(=O)n1C1CCCCC1 0.68 nM
O=C(OCc1ccc(Cl)cc1)c1ccccc1C(=O)c1ccccc1 0.41 nM
O=C(c1ccccc1)N1N=C(c2ccccc2)CC1c1ccccc1O (stereo not given) 0.27 nM
O=C(Nc1nc(-c2cccs2)c(-c2ccccc2)s1)c1ccco1 0.72 nM
COc1ccc(-c2nc(NC(C)=O)sc2-c2ccc(OC)cc2)cc1 0.57 nM
CCCCCOC(=O)c1[nH]c2c(c1C)C(=O)C(C(=O)OC)C(C)C2 (stereo not given) 0.88 nM
Nc1cccc(OCc2nc(N)nc(N)c2-c2ccc(Cl)cc2)c1 0.92 nM
CCc1c(-c2n[nH]c(=S)n2Cc2ccccc2)csc1C 0.32 nM
C=CCOc1nc(-c2ccncc2)nc2ccccc12 0.27 nM
CCOC(=O)CN(C(=O)CSc1nnc(Cc2ccccc2)n1-c1ccc(C)cc1)c1ccccc1 0.47 nM
Cc1ccc(C)c(CN2C(=O)C(C)Oc3ccc(C)cc32)c1 (stereo not given) 0.3 nM
Oc1ccccc1-c1nc(N2CCCC2)c2ccccc2n1 0.3 nM
CCOc1nc(-c2ccccc2O)nc2ccccc12 0.32 nM
CCCC(=O)Nc1ccccc1Sc1ncnc2scc(-c3ccccc3)c12 0.74 nM
CCCCC(CC)CN1CN(CC(CC)CCCC)CC(C)(N)C1 (stereo not given) 0.75 nM
OCCCNc1nc(-c2ccc(Br)cc2)nnc1-c1ccc(Cl)cc1 1.43 nM
COc1ccc(-n2c(COc3cccc4ccccc34)nnc2SCC#N)cc1 0.49 nM
NCCc1c(-c2ccccc2)n(-c2ccccc2)c2ccccc12 0.41 nM
FC(F)(F)c1cccc(/C=N/NC(=S)NC2CCCCC2)c1 4.2 nM
O=C(CC(Sc1ccccc1)c1cccs1)c1ccco1 (stereo not given) 0.41 nM
CCn1c2ccccc2c2cc([N+](=O)[O-])ccc21 0.38 nM
CC(C)n1c2ccccc2c2nc3ccccc3nc21 0.41 nM
CCn1c2ccccc2c2nc3ccccc3nc21 0.63 nM
